Screening results (PubChem BioAssay)
The sample as a whole holds a higher share of hits than the screen did.
PKA inh: blocks human protein kinase A activity; P17612; PKA Kemptide phosphorylation, Kinase-Glo ATP luminescence; inhibition, % at 6 µM; 65,000 tested, 0.1% active; AID 524;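 active = inhibition above the screen-wide mean inhibition plus 3 SD, cut at about 21% in these data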
ROCK2 blocker: ROCK2 (human) kinase inhibition | 60,000 tested, 0.35% active | inhibition, % at 6 µM | O75116 | purified ROCK2, Kinase-Glo ATP depletion luminescence;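 active = inhibition above the screen-wide mean inhibition plus 3 SD, cut at about 18% in these data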;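 also: plate controls were DMSO wells for no effect and Y-27632 control wells after no-enzyme background subtraction for full effect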
D1 allo mod: D1 dopamine receptor (human) allosteric modulation; P21728; HEK293 D1, CRE-luciferase, dopamine EC30 potentiation; actives deviate in either direction; B-score at 10 µM; 58,000 tested, 5.9% active; AID 641;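 active = luminescence count or its row- and column-corrected plate score outside the 99.7% band of the plate's sample wells, on either side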
DAT uptake mod: human DAT dopamine uptake with cocaine, either direction | LLC-PK1 hDAT cells, [14C]-dopamine uptake with cocaine IC80; actives deviate in either direction | 110,000 tested, 1.3% active | B-score at 10 µM;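 active = Z score or B-score, a plate-position-corrected score, falls beyond the plate's 99.7% confidence bounds, in either direction; inactive = both scores lie inside the 99.7% bounds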;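 also: scored against the spread of the other compound wells on the same plate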
D1 PAM confirm: confirmation of human D1 dopamine receptor allosteric modulators; 2,200 tested, 88% active; HEK293 D1 CRE-luciferase, dopamine EC30 potentiation; stronger effect = higher value; shares compounds with D1 allo mod; luminescence at 10 µM;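 active = luminescence in either of two replicates above the same-plate mean plus 3 SD of the low-dose dopamine control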
D1 ag no DA: D1 (human) signaling in absence of dopamine; shares compounds with D1 allo mod; HEK293 D1 CRE-luciferase, luminescence, no dopamine; stronger effect = higher value; luminescence at 10 µM; 1,900 tested, 0.8% active; in the data active = luminescence above about 3900
Isoprot counter: counter-screen for D1 modulators: isoproterenol response in HEK293 cells | shares compounds with D1 allo mod | HEK293 D1 CRE-luciferase, isoproterenol EC30 counter-screen | calls only at 10 µM | 2,200 tested, 63% active | AID 647;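 active = luminescence in either replicate above plate mean of wells with a partly effective reference agonist dose plus 3 SD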;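 also: isoproterenol raises cAMP through native beta-adrenoceptor Gs so signal bypasses D1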
The depositor's hits bear a star; i = inactive; . = no result given; + = active, no number.

SMILES	PKA inh	ROCK2 blocker	D1 allo mod	DAT uptake mod	D1 PAM confirm	D1 ag no DA	Isoprot counter
CCC(Sc1nc(=O)cc(N)n1CCc1ccccc1)C(=O)Nc1ccccc1C#N (stereo not given)	7.1	1.2	5.2*	0.658	3424*	1792	i
COC(=O)CCn1nnc(-c2ccc(C)cc2)n1	-8.7	-8.5	-0.109	-0.0164	.	.	.
COc1ccc(CC(=O)N2CCN=C2SC)cc1	3.3	0.3	11.4*	-0.279	15276*	1524	+
CNC(=O)c1ccc2snnc2c1	-5.2	-1.4	.	-0.233	.	.	.
Cc1c2c(nc3c(C(=O)NC4CCCC4)cnn13)CCCC2	9.0	.	4.97*	0.373	11564*	1764	+
Cc1cc(C)n2c3c(c(C#N)c2n1)CCCC3	12.0	10.6	2.94*	-0.437	9512*	1860	i
O=C(Cc1cccs1)Nc1ccccc1NC(=O)Cc1cccs1	-8.0	-4.3	4.9*	-0.211	5744	1712	i
COc1cc(OC)cc(C(=O)Nn2cc(C(=O)N3CCN(C)CC3)c3ccccc3c2=O)c1	7.1	.	2.91*	0.923	5944*	1800	i
COc1cc([C@@H]2c3cc4c(cc3[C@H](O)[C@H]3COC(=O)[C@H]23)OCO4)cc(OC)c1OC	-5.8	-4.8	7.06*	-0.988	8908*	1648	+
FC(F)(F)c1nnc2sc(-c3ccncc3)nn12	2.1	0.2	0.232	-0.921	.	.	.
CCOC(=O)c1ccccc1Nc1cc(C)nc2nc(C)nn12	9.5	6.2	1.83*	0.215	10192*	1536	+
CCOC(=O)C1=C(C)N(CCCC(=O)O)C(=O)NC1c1ccc2ccccc2c1 (stereo not given)	.	.	.	-0.25	.	.	.
C=CCN(CC=C)Cc1c(C)[nH]c2ccc(C(=O)OCC)cc2c1=O	.	.	.	0.0136	.	.	.
CCOC(=O)c1ccc(Oc2nc(NC)nc(SC)n2)cc1	6.0	2.1	7.95*	0.457	17796*	1848	i
CCC(C)(C)C1CCC(=NNC(=O)c2ccoc2C)CC1 (stereo not given)	.	.	.	-0.102	.	.	.
CCOC(=O)Cc1c(C)nc2c(-c3ccccc3)c(C)nn2c1C	.	.	.	1.86	.	.	.
Cc1ccccc1NC(=O)c1nc[nH]c1C(=O)NCc1ccccc1	-1.5	-0.8	5.09*	-0.479	14280*	1616	i
Cc1cc(C)nc(N2CCC(C(=O)NC3CCCc4ccccc43)CC2)n1 (stereo not given)	4.5	1.6	0.201	-0.389	.	.	.
N#Cc1nc(-c2cccs2)oc1NCc1ccco1	-0.5	1.2	9.22*	0.218	14284*	.	+
CCCCC(=O)Nc1cccc(NC(=O)c2ccccc2Br)c1	.	.	.	0.858	.	.	.
CCOC(=O)c1ccc(Oc2cc(C)nc(SC)n2)cc1	-0.4	1.7	3.01*	0.422	8484*	1628	i
COc1ccc(OC)c(-n2c(SCC(C)=O)nnc2-c2cccc(S(=O)(=O)N(C)C)c2)c1	0.6	-0.3	3.83*	0.263	6400	1712	i
O=C1N(CN2CCN(c3cccc(Cl)c3)CC2)c2ccccc2C12OCCCO2	4.6	3.1	2.4*	-0.463	3096*	1476	i
O=C1N[C@@H](Cc2ccccc2)C(=O)N2[C@@H]1C[C@]1(Br)c3ccccc3N(S(=O)(=O)c3ccccc3)[C@H]21	.	.	.	-0.378	.	.	.
O=C(c1cccc(-c2nnc(-c3ccccc3)o2)c1)N1CCCCC1	9.9	4.0	7.88*	1.48	12576*	1552	+
SMILES	PKA inh	ROCK2 blocker	D1 allo mod	DAT uptake mod	D1 PAM confirm	D1 ag no DA	Isoprot counter
COc1ccc(OC)c(N(CC(N)=O)S(=O)(=O)c2ccc(OC)c(OC)c2)c1	.	.	.	0.804	.	.	.
CCCCn1c(=NC(=O)c2cccnc2)c(C(=O)OCC)cc2c(=O)n3ccccc3nc21	-2.1	.	6.99*	0.704	11452*	1452	i
COC(=O)CSc1nc2sc3c(c2c(=O)n1C1CCCCC1)CCN(C)C3	4.7	2.7	14.5*	.	21932*	1592	+
COC(=O)c1ccc(Oc2cc(C)nc(-n3nc(C)cc3C)n2)cc1	-4.1	-7.6	7.78*	-0.646	18884*	1876	+
CCOc1ccc(C(=O)OCC(=O)NCc2ccco2)cc1OCC	13.3	-0.5	7.73*	0.632	12216*	1596	+
O=C(Cc1ccccc1)NC(Nc1ccccc1)C(Cl)(Cl)Cl (stereo not given)	.	.	.	-1.66	.	.	.
CC(C)Cn1nc(NC(=O)C2CCCO2)c2cc3ccccc3nc21 (stereo not given)	-11.5	-8.1	11.7*	.	16892*	.	+
CCC(=O)N1CCC2(CC1)Oc1ccc(Cl)cc1C(=O)C21CC(c2ccc(Cl)cc2)=NO1 (stereo not given)	.	.	.	-0.0171	.	.	.
N#Cc1c(C(F)(F)F)cc(-c2cccc(Cl)c2)[nH]c1=O	.	.	.	-0.938	.	.	.
CC1CCCCC1NC(=O)c1ccc(S(=O)(=O)N2CCCC2)cc1 (stereo not given)	.	.	.	0.204	.	.	.
CCn1c(SCC(=O)OC)nc2sc3c(c2c1=O)CCC3	.	.	16*	-0.225	16808*	1576	+
O=C(NC1CC1)C1=C[C@H](c2coc3ccccc3c2=O)C[C@H](OCc2ccc(CO)cc2)O1	.	.	.	0.291	.	.	.
FC(F)(F)c1nnc2sc(-c3cccs3)nn12	1.8	6.5	21.9*	0.473	10532*	1524	+
C[C@H]1CCC[C@]2(O[C@H](CCO)C[C@@H](O)[C@@H]2O)O1	.	.	.	-0.0521	.	.	.
COc1ccc(-n2c(SCC(N)=O)nc3sc4c(c3c2=O)CCN(C)C4)cc1	8.6	2.6	0.462	-1.36	.	.	.
CCOC(=O)CSc1nnc(-c2ccco2)n1-c1ccccc1	10.5	7.1	0.59	-0.469	.	.	.
NC(=O)NC(c1ccccc1)c1cccc2ccccc12 (stereo not given)	.	.	.	-2.12	.	.	.
C=CCSc1ncccc1C(=O)NCc1ccccc1	7.7	6.3	24.9*	-1.05	20632*	1692	+
CCCc1cc(=O)[nH]c(SCC)n1	3.4	3.1	-0.487	1.07	.	.	.
CCOc1ccccc1NC(=O)C1C2C=CC(O2)C1C(=O)O (stereo not given)	12.9	4.5	4.75*	-0.361	5564	1628	i
O=C(NCCCN1CCN(c2ccccc2F)CC1)C1CCN(S(=O)(=O)N2CCOCC2)CC1	-3.6	-1.0	14.4*	-0.234	15768*	10072*	+
CNC(=O)c1c(N)sc2c1CCCCC2	3.9	0.6	0.44	-0.371	.	.	.
CC(C)OC(=O)CSc1nnc(-c2cnccn2)n1-c1ccc(Cl)cc1	-4.5	0.7	3.4*	-1.48	11484*	1664	i
CCOCCCn1c(=NC(=O)c2cccnc2)c(C(=O)OCC)cc2c(=O)n3ccccc3nc21	10.7	8.1	3.28*	0.377	10440*	1560	+
CC(C)NC(=O)[C@@H]1C[C@@]1(C)[C@@H](NC(=O)OCc1ccccc1)c1ccccc1	.	.	.	-0.135	.	.	.
